The source of these data is PubChem BioAssay (Tox21).

Activity calls are given as the source filed them. Entries that show only a call come without a potency. Calls come from the whole dose curve; as a rule, active = well fitted curve in the direction sought with a large enough effect in the repeat runs; inconclusive = weak or mixed curves; inactive = flat fitted curve, though single readings scatter.

A short description of this test: qHTS assay to test for compound auto fluorescence at 535 nm (green) in HepG2 cell free culture (AID 720686). The conditions noted are these: Cell-free medium, green autofluorescence 485/535 nm; series mostly up to 46 µM. The text has this:
U.S. Tox21 Program National Center for Advancing Translational Sciences [NCATS] NIH Chemical Genomics Center [NCGC] U.S. Environmental Protection Agency [EPA] National Institutes of Environmental Health Sciences [NIEHS] National Toxicology Program [NTP] U.S. Food and Drug Administration [FDA] Tox21 Assay Overview: Compound auto fluorescence often interferes with screening of the compound library against various biological targets and signaling pathways. Some of these compounds may have fluorophoric properties. Such properties may interfere with the assay outputs resulting in false positives and/or negatives. To decrease such complications and ensure the compound activities are relevant in terms of biological response, the Tox21 10K compound library was screened for auto fluorescence. From the fluorophores used as reporter signals in our screening assays, the auto fluorescence equivalencies of compounds against three fluorophores have been evaluated: Triamterene, Fluorescein and Rose Bengal sodium for blue, green and red fluorescence, respectively. The fluorescence intensities were measured using Excitation/Emission wavelengths at 405/460nm, 485/535nm and 540/590nm for blue, green and red labels, respectively. This assay includes the green fluorescence data.
Tox21 Assay Protocol Summary: 5 uL of culture medium (MEM containing 10% FBS) per well was dispensed into black wall/clear bottom 1536-well plates using a Multidrop Combi Dispenser (ThermoFisher Scientific, Waltham, MA). After 23 nL compound or DMSO vehicle was transferred into assay plate by a pintool work station (Kalypsys, San Diego, CA), fluorescence intensities in the assay plates were measured by an Envision (PerkinElmer, Shelton, CT) plate reader using three labels for measuring blue, green and red fluorescence at […] 460, 535 and 590nm respectively.
Background: Quantitative high-throughput screening tests each substance at several concentrations.
In the case of `CNC(C)CC1CCCCC1` (stereo not given), the Potency result was “inactive”. Consider `CC(=O)OO`, for which the Potency entry is “inactive”. The value for `C/C(=C\c1csc(C)n1)[C@@H]1C[C@@H]2O[C@]2(C)CCC[C@H](C)[C@H](O)[C@@H](C)C(=O)C(C)(C)[C@@H](O)CC(=O)O1` was “inactive”. Then `NCC[C@H](O)C(=O)N[C@@H]1C[C@H](N)[C@@H](O[C@H]2O[C@H](CN)[C@@H](O)[C@H](O)[C@H]2N)[C@H](O[C@@H]2O[C@H](CO)[C@@H](O)[C@H]2O)[C@H]1O`, with “inactive”; and `CCN(CC)/[N+]([O-])=N/O`, with “inactive”; and `C[C@@H]1[C@H](O)[C@@H](C)/C=C/C=C/CC/C=C/C=C/C=C/C=C/[C@H](O[C@H]2O[C@@H](C)[C@H](O)[C@@H](N)[C@H]2O)CC2O[C@](O)(C[C@@H](O)[C@H](O)CC[C@@H](O)C[C@@H](O)C[C@@H](O)CC(=O)O[C@H]1C)C[C@H](O)[C@H]2C(=O)O`, with “inactive”.

`CCCCC[C@@H](O)C1C(=O)OC(C)[C@H](O)/C=C/C=C/C=C/C=C/C=C(\C)C(O)C(O)C(O)C[C@H](O)C[C@H](O)C[C@H](O)C[C@H](O)C[C@@H]1O` (stereo not given in full): the Potency result was “inactive”. With `CC(C)[C@@]1(NC(=O)[C@@H]2C[C@@H]3c4cccc5[nH]cc(c45)C[C@H]3N(C)C2)O[C@@]2(O)[C@@H]3CCCN3C(=O)[C@H](Cc3ccccc3)N2C1=O`, the Potency result is “inactive”.

On to `CN(C)CCCCCCN(C)C` (tested in a mixture with another compound), for which the Potency entry was “inactive”. The value for `CCC(N)Cc1c[nH]c2ccccc12` (stereo not given) was “inactive”.

On to `O=S(=O)(O)c1cc(O)ccc1O`, for which the Potency result was “inactive”. As for `O=C1CN(O)C(c2ccccc2)=c2cc(Cl)ccc2=N1`, the Potency entry is “inactive”. Regarding `CN(C)[C@H](Cc1ccccc1)c1ccccc1`, the Potency result is “inactive”. Then `CN[C@@]1(c2ccccc2Cl)CCCCC1=O`, with “inactive”; and `C1CN(P2(N3CC3)=NP(N3CC3)(N3CC3)=NP(N3CC3)(N3CC3)=N2)CCO1` (stereo not given), with “inactive”; and `Oc1ccc2c3c1O[C@H]1[C@@H](O)CC[C@@]4(O)[C@@H](C2)N(CC2CCC2)CC[C@]314`, with “inactive”.

As to `C[C@]12N[C@H](Cc3ccccc31)c1ccccc12`, the Potency result was “inactive”.

As to `C=CC[C@]1(O)CC[C@H]2[C@@H]3CCC4=CCCC[C@@H]4[C@H]3CC[C@@]21C`, the Potency result is “inactive”. Then `CC(C)=CCN1CC[C@]2(C)c3cc(O)ccc3C[C@H]1[C@H]2C`, with “inactive”; and `Oc1cccc[c]1[Hg][Cl]`, with “inactive”; and `C[C@@H]1[C@@H]2Cc3ccc(O)cc3[C@@]1(C)CCN2CCc1ccccc1`, with “inactive”.

Consider `COc1cc(C[C@H](C)N)c(OC)cc1C`, for which the Potency result was “inactive”. Then `F/C(COc1ccc2c(c1)[nH]c1ccccc12)=C1/CN2CCC1CC2`, with “inactive”. The value for `CN[C@@H]1C[C@@H](c2ccc(Cl)c(Cl)c2)c2ccccc21` was “inactive”. As for `CCNCC(O)c1cccc(O)c1` (stereo not given), the Potency entry is “inactive”. Then `COc1ccc2c3c1O[C@H]1C(=O)CC[C@H]4[C@@H](C2)N(C)CC[C@]314`, with “inactive”. For the molecule `CO[C@H]1[C@@H](O)C[C@H](O[C@H]2[C@@H](O)C[C@H](O[C@H]3[C@@H](O)C[C@H](O[C@H]4CC[C@@]5(C)[C@H](CC[C@@H]6[C@@H]5C[C@@H](O)[C@]5(C)[C@@H](C7=CC(=O)OC7)CC[C@]65O)C4)O[C@@H]3C)O[C@@H]2C)O[C@@H]1C`, the Potency result was “inactive”.

On to `CC(=O)OC1CN2CCC1CC2` (stereo not given), for which the Potency result was “inactive”. Take `CN1[C@@H]2CC[C@H]1CC(OC1c3ccccc3CCc3ccccc31)C2` (stereo not given in full): the Potency result is “inactive”. Regarding `c1ccc2c(c1)Sc1ccccc1N2CC1CN2CCC1CC2` (stereo not given), the Potency result was “inactive”.

With `CC(N)Cc1ccc(O)cc1` (stereo not given), the Potency entry is “inactive”. For `CCCC(C)C1(CC)C(=O)NC(=O)NC1=O` (stereo not given), the Potency result is “inactive”. For `Oc1cc[c]([Hg][Cl])cc1`, the Potency result was “inactive”. As to `CO/C=C(/C(=O)OC)c1ccccc1Oc1cc(Oc2ccccc2C#N)ncn1`, the Potency result is “inactive”. Then `[S]=[Sb](=[S])[S][Sb](=[S])=[S]`, with “inactive”; and `[H+].[H+].[Hg+2].[O-]B([O-])[O-].[c-]1ccccc1`, with “inactive”.

Take `CNC(=O)Oc1ccccc1C(=O)Nc1ccccc1`: the Potency entry was “inactive”. The value for `CN[C@]1(c2ccccc2Cl)CCCCC1=O` was “inactive”. The value for `CCC1(c2ccccc2)C(=O)NC(=O)N(C(=O)c2ccccc2)C1=O` (stereo not given) was “inactive”; that for `CNC(=O)OCC[N+](C)(C)C` was “inactive”.
